# Values joined by “and” are separate entries in the source; they are usually repeats but may differ in a detail not shown here. Identical values can stand only once. Inconclusive results are not listed. Entries that show only a call come without a potency. Active and inactive are the calls of the source. Unless noted, calls follow the shape of the dose curve; as a rule, active = well fitted curve in the direction sought with a large enough effect; inconclusive = small, poorly fitted or top-dose-only effect, or another doubt; inactive = no such curve, though single readings can be large; an effect the other way counts as inactive or inconclusive. Where a SMILES comes first, the peptide text is derived from it.
# What was measured:
# [1] = biological target: Estrogen receptor (Homo sapiens) (UniProt P03372); assay: qHTS assay for small molecule agonists of estrogen receptor alpha signaling (AID 588514; calls by dose curve; also: nearly all actives have a fitted effect of over 70% in size)
# In short: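 ER-alpha-UAS-bla GripTite HEK 293 cells in medium with 2% charcoal/dextran-treated FBS were treated with compound titrations at 37 C for 18 hrs; beta-lactamase reporter read by CCF4 fluorescence after 2 hrs at RT.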
# [2] = qHTS assay for small molecule antagonists of peroxisome proliferator-activated receptor delta signaling (AID 588535; active = well fitted inhibition curve with a large enough effect in the signal ratio, with a control signal flat, not every such curve was filed as active; the % refers to the signal ratio;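 as to max response: cells co-treated with a PPAR-delta agonist as stimulator during compound exposure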); details: HEK293T PPARd-UAS-bla, beta-lactamase FRET ratio, 18 h; 460 nm channel
# In short: (§1)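 GeneBLAzer PPAR-delta-UAS-bla HEK293T cells in medium with 2% charcoal/dextran FBS were preincubated 5 hrs at 37 C, then given compounds, incubated 18 hrs at 37 C, and read by CCF4 beta-lactamase fluorescence; IC50 from Hill fits.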
# [3] = biological target: Peroxisome proliferator-activated receptor delta (Homo sapiens) (UniProt Q03181); assay: as above
# Sequence of Peroxisome proliferator-activated receptor delta (Homo sapiens) (Q03181 whole entry, looked up): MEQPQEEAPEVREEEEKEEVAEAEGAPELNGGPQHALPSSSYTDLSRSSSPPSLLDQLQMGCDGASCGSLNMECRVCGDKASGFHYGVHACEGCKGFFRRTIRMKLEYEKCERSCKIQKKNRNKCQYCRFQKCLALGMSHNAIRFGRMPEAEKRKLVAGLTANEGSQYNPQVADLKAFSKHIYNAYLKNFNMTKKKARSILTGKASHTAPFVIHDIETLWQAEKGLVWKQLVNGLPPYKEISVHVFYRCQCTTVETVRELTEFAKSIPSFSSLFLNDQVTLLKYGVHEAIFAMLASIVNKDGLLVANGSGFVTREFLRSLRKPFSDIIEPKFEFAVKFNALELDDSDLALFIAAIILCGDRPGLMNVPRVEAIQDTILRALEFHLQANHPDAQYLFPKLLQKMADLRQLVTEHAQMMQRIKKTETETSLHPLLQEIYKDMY
# In short: as §1
# [4] = qHTS assay for small molecule agonists of retinoid X receptor alpha signaling (AID 588544); details: HEK293T RXRa-UAS-bla, beta-lactamase reporter, 18 h; 530 nm emission
# [5] = biological target: Androgen receptor (Homo sapiens) (UniProt P10275); assay: qHTS assay for small molecule agonists of androgen receptor signaling (AID 588515; active = well fitted curve in the direction sought with a large enough effect in the signal ratio, with a control signal flat; the % refers to the signal ratio); details: AR-UAS-bla HEK293, beta-lactamase ratio, agonist 16 h; stronger effect = higher value
# Sequence of Androgen receptor (Homo sapiens) (P10275 whole entry, looked up): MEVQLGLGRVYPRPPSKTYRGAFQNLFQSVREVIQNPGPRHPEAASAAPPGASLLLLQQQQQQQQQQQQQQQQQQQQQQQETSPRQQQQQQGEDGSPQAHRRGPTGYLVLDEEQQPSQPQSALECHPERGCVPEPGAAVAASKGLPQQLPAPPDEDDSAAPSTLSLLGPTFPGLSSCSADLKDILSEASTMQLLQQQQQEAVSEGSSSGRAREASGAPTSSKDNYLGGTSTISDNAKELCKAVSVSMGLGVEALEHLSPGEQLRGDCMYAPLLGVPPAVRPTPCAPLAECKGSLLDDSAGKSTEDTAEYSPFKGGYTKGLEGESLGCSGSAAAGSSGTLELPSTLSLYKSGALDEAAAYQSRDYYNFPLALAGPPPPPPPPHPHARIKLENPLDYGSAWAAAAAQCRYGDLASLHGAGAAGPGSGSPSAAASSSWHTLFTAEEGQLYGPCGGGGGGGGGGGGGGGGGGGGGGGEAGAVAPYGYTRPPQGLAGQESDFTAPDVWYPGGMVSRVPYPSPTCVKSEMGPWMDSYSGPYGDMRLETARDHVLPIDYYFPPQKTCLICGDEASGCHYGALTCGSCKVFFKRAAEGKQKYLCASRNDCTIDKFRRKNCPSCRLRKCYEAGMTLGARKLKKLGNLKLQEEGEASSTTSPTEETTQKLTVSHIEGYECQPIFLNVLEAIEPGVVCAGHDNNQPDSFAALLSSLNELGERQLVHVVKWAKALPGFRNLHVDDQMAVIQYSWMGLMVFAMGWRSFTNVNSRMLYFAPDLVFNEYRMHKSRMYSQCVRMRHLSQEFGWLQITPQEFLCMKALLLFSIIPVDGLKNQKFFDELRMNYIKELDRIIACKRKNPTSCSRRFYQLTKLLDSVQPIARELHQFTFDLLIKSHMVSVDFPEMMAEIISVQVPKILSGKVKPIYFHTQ
# In short: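 EC50 and efficacy came from Hill fits of titrations (up to 92 uM) normalized to 30 nM R1881 as 100% and DMSO as 0%. Compound exposure was 16 h at 37 C on AR-UAS-bla HEK293 cells, with a 405/460/530 nm CCF4 fluorescence read.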
# [6] = qHTS assay to identify small molecules that stimulate interleukin-8 (IL-8) secretion (AID 651758; active = well fitted activation curve with a large enough effect in the signal ratio; the % refers to the signal ratio; also: potency is read from the fitted curve at half-maximal effect)
# In short: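 THP-1, 2000 cells/well; cpd 16 h, 37 C; add cryptate + XL665 anti-IL-8 Abs; RT 1-3 h; TR-FRET read.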
# [7] = biological target: Bile acid receptor (Homo sapiens) (UniProt Q96RI1); assay: qHTS assay for small molecule antagonists of farnesoid X receptor signaling (AID 588526; calls by dose curve; also: potency is read from the fitted curve at half-maximal effect)
# Sequence of Bile acid receptor (Homo sapiens) (Q96RI1 whole entry, looked up): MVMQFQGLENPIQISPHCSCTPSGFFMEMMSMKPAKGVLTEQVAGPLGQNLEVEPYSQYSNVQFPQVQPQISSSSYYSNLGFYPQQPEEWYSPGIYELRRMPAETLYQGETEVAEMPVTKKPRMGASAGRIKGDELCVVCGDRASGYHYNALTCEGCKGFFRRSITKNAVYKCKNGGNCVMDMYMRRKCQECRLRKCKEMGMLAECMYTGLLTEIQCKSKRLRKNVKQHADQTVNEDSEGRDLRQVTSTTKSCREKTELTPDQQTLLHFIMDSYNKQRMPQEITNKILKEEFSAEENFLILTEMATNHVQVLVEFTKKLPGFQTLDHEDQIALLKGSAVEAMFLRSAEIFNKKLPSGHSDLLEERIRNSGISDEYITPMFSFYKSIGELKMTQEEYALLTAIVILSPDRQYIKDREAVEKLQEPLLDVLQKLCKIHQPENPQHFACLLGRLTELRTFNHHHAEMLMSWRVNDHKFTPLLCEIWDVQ
# In short: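 Concentration-response titrations were fitted to the Hill equation for half-maximal inhibition and maximal response, with data normalised to 50 uM chenodeoxycholic acid and DMSO control wells. Cells: FXR-UAS-bla HEK293T, dialyzed FBS.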
# [8] = biological target: Peroxisome proliferator-activated receptor gamma (Homo sapiens) (UniProt P37231); assay: qHTS assay for small molecule antagonists of peroxisome proliferator-activated receptor gamma signaling (AID 588537; active = well fitted inhibition curve with a large enough effect in the signal ratio, with a control signal flat, not every such curve was filed as active; the % refers to the signal ratio; also: potency is read from the fitted curve at half-maximal effect)
# Sequence of Peroxisome proliferator-activated receptor gamma (Homo sapiens) (P37231 whole entry, looked up): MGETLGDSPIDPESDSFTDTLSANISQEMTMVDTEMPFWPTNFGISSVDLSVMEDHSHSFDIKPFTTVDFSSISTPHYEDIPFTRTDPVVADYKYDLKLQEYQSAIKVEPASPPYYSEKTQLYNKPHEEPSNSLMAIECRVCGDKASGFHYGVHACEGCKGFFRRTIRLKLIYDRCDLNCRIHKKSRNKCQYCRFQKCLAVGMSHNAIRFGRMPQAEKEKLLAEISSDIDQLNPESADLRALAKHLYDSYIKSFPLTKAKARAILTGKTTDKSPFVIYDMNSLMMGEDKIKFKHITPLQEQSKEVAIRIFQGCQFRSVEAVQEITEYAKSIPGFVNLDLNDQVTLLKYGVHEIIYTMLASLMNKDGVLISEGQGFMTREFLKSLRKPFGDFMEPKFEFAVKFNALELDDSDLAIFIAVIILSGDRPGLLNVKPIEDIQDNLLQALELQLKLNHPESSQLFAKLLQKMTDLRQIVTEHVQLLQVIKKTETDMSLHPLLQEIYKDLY
# In short: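 PPAR-gamma-UAS-bla HEK293 cells (3000/well, 1% charcoal/dextran-stripped FBS) were preincubated 6-6.5 h at 37 C, given titrated compounds, then stimulated with 50 nM rosiglitazone for 16 h. Beta-lactamase activity was read with CCF4 dye; IC50 came from Hill fits.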
# [9] = qHTS Assay for Identification of Small Molecule Agonists for Hypoxia Response Element Signaling Pathway (AID 914; active = well fitted activation curve with a large enough effect in the signal ratio, with a control signal flat, not every such curve was filed as active; the % refers to the signal ratio); details: ME-180 (cervical carcinoma) HRE-bla reporter, beta-lactamase ratio, CoCl2, 17 h; activation: stronger effect = higher value
# In short: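 Reporter activity (beta-lactamase, CCF4 460nm/530nm ratio) in HRE-bla ME-180 cells is recorded after 17 h compound exposure with EC50 CoCl2 at 37 degrees Celsius. AC50 values come from titration data.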
# [10] = biological target: Cytochrome P450 3A4 (Homo sapiens) (UniProt P08684); assay: qHTS Assay for Activators of Cytochrome P450 3A4 (AID 885); also: nearly all actives have a fitted effect of over 65% in size
# In short: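 Human CYP3A4 (20 nM) with Luciferin-PPXE at 25 uM (its KM) in 200 mM KPO4; 10 min compound preincubation, then NADPH regeneration and 60 min reaction at RT. Luciferin read by luminescence; normalized to 57 uM ketoconazole full inhibition.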
# [11] = biological target: Guanine nucleotide-binding protein G(i) subunit alpha-1 (Homo sapiens) (UniProt P63096); assay: qHTS Assay for Inhibitors of RGS12 GoLoco Motif Activity (Green Fluorophore) (AID 879); also: potency is read from the fitted curve at half-maximal effect
# Sequence of Guanine nucleotide-binding protein G(i) subunit alpha-1 (Homo sapiens) (P63096 whole entry, looked up): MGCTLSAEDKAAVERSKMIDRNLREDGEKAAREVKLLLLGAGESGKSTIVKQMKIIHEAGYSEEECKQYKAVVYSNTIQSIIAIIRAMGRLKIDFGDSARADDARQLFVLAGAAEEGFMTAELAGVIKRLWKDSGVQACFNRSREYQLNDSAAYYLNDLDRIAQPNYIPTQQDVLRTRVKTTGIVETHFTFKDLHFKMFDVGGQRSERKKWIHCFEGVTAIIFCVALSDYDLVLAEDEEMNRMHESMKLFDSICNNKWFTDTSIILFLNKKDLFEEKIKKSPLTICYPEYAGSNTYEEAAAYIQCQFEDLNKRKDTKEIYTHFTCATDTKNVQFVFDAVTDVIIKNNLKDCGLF
# In short: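 Fluorescence polarization assay: 50 nM Gαi1 with 10 nM FITC-labeled RGS12 GoLoco peptide in 10 mM Tris pH 7.5, 150 mM NaCl, 0.1 mM GDP, 0.05% NP40, 10 min at room temperature with compound.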
# [12] = biological target: Pyruvate kinase (Leishmania mexicana) (UniProt Q27686); assay: qHTS Validation Assay for Inhibitors of Leishmania Mexicana Pyruvate Kinase (AID 945)
# Sequence of Pyruvate kinase (Leishmania mexicana) (Q27686 2-499 E452W): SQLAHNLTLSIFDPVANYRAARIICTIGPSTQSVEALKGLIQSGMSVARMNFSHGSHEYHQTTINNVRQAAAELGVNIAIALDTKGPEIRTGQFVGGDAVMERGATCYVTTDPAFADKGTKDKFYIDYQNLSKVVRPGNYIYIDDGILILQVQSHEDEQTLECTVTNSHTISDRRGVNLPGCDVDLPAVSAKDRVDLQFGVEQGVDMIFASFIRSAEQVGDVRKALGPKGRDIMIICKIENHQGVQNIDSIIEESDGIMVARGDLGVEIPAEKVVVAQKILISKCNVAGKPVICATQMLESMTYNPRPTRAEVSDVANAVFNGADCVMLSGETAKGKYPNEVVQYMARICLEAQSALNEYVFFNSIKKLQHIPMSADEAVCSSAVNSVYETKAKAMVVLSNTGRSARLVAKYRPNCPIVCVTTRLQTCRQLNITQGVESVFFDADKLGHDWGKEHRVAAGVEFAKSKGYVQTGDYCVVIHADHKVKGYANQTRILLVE
# In short: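 Mutant LmPYK (E451W), 0.2 nM, plus 0.5 mM PEP and 0.1 mM ADP in 50 mM imidazole pH 7.2 containing 0.01% Tween 20 and 0.05% BSA. Incubated 1 h at room temperature; luminescence via PKLight, normalized to DMSO.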
# [13] = biological target: Alpha-galactosidase A (Homo sapiens) (UniProt P06280); assay: Counterscreen for Glucocerebrosidase Inhibitors: qHTS Assay for Human alpha-Galactosidase at pH 4.5 (AID 992)
# Sequence of Alpha-galactosidase A (Homo sapiens) (P06280 whole entry, looked up): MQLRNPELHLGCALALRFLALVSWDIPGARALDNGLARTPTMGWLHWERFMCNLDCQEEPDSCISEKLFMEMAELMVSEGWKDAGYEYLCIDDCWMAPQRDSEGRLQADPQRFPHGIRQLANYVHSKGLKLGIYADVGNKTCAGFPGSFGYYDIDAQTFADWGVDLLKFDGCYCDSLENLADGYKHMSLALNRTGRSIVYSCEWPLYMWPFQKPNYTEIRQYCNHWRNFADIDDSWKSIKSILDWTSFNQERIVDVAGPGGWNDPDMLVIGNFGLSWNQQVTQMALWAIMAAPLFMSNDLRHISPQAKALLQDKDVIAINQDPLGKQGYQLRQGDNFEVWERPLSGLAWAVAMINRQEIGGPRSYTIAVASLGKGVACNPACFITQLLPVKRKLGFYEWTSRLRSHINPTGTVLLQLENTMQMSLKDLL
# In short: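 Human enzyme (2 nM) with 80 uM 4-methylumbelliferyl alpha-D-galactopyranoside in 50 mM citric acid, 0.005% Tween-20, pH 4.5, 20 min at room temperature. Compounds 0.7 nM–77 uM; fluorescence Ex 365/Em 440 after pH 10 stop; AC50 from Hill fits.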
# [14] = biological target: alpha-glucosidase (Oryza sativa, rice) (UniProt Q653V4); assay: Counterscreen for Glucocerebrosidase Inhibitors: qHTS Assay for Rice alpha-Glucosidase at pH 5.0 (AID 997)
# In short: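 Rice alpha-glucosidase (4 nM final) with 400 uM 4-methylumbelliferyl-alpha-D-glucopyranoside in citrate buffer pH 5.0, 20 min at room temperature, stopped at pH 10; fluorescence 365/440 nm, compounds 0.7 nM–77 uM, AC50 from Hill fits.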
# [15] = biological target: Ubiquitin carboxyl-terminal hydrolase 1 (Homo sapiens) (UniProt O94782); assay: Inhibitors of USP1/UAF1: Pilot qHTS (AID 504865);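 also: rhodamine fluorescence freed from ubiquitin-rhodamine substrate followed over time; top concentration of the series differs between compounds; nearly all actives have a fitted effect of over 35% in size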
# In short: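 Kinetic fluorescence assay: 1nM USP1/UAF1, 15 min compound preincubation, then 150nM Ub-Rho; 480/540 nm.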
# [16] = biological target: DNA dC->dU-editing enzyme APOBEC-3G (Homo sapiens) (UniProt Q9HC16); assay: qHTS for inhibitors of Vif-A3G interactions: Validation (AID 588379)
# Sequence of DNA dC->dU-editing enzyme APOBEC-3G (Homo sapiens) (Q9HC16 whole entry, looked up): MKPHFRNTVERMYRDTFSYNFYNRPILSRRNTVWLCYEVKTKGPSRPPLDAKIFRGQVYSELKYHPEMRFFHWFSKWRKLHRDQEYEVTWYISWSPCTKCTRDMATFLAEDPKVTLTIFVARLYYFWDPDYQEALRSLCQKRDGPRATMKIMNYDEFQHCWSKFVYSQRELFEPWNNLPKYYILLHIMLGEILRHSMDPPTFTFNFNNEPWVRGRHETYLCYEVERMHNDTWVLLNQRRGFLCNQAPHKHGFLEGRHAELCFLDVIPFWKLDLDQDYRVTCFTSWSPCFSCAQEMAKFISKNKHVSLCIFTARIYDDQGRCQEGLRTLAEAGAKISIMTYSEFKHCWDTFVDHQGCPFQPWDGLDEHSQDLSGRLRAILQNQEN
# In short: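 HeLa cells stably expressing Vif and A3G-eYFP, 700 cells/well, incubated overnight at 37 deg C, then exposed to compound overnight at 37 deg C. Inhibition of Vif-mediated degradation read as increased yellow fluorescence (Ex 488/Em 500-530) by laser-scanning cytometry.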
# [17] = biological target: Androgen receptor (Homo sapiens) (UniProt P10275); assay: qHTS assay for small molecule antagonists of androgen receptor signaling (AID 588516; active = well fitted curve in the direction sought with a large enough effect in the signal ratio, with a control signal flat, not every such curve was filed as active; the % refers to the signal ratio)
# In short: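 Antagonist-mode qHTS: inhibition of R1881 (10 nM)-driven beta-lactamase expression in GripTite HEK 293 cells is measured after 16 h; values are Hill-derived IC50s normalized between R1881 and DMSO wells.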
# [18] = biological target: Cytochrome P450 2C9 (Homo sapiens) (UniProt P11712); assay: qHTS Assay for Inhibitors and Substrates of Cytochrome P450 2C9 (AID 883); also: nearly all actives have a fitted effect of over 60% in size
# Sequence of Cytochrome P450 2C9 (Homo sapiens) (P11712 whole entry, looked up): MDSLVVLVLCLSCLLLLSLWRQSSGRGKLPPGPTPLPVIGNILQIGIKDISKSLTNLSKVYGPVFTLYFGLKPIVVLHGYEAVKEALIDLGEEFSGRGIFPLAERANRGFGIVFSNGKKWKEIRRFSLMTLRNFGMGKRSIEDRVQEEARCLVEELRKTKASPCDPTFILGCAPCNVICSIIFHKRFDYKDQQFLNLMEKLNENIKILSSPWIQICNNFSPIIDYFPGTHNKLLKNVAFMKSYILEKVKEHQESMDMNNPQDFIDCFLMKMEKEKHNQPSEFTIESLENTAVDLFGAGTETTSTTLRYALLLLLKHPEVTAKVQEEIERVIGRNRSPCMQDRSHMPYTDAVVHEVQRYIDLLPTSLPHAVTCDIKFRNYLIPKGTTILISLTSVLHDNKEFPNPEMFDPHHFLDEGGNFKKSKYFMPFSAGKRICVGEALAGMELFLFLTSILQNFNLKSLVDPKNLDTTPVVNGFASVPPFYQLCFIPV
# In short: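 A luminogenic readout tracked human CYP2C9 (10nM) converting deoxyluciferin (100uM, at KM) in 25mM KPO4 during 60 min at 37C with regenerated NADPH. Values normalized to 57uM sulphaphenazole as complete inhibition.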
# [19] = biological target: Cytochrome P450 2C19 (Homo sapiens) (UniProt P33261); assay: qHTS Assay for Inhibitors and Substrates of Cytochrome P450 2C19 (AID 899); also: nearly all actives have a fitted effect of over 60% in size
# Sequence of Cytochrome P450 2C19 (Homo sapiens) (P33261 whole entry, looked up): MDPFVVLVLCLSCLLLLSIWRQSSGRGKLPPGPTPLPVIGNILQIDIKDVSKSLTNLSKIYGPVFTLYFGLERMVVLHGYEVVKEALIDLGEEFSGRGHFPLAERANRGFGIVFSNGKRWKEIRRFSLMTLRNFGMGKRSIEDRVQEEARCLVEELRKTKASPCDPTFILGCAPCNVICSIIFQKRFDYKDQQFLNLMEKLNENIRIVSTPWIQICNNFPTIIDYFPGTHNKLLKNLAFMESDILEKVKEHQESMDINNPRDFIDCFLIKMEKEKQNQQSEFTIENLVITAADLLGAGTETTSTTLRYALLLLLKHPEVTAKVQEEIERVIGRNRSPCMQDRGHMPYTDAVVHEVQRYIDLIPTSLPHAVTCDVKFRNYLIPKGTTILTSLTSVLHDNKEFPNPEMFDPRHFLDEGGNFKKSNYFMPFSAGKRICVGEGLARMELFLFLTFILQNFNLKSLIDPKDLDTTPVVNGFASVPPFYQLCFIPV
# In short: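 NADPH-dependent conversion of Luciferin-H EGE (10uM, at KM) by 5nM enzyme in 50mM KPO4, 60 min at 37C following 10 min compound preincubation. Stopped with luciferin detection buffer; luminescence read after 20 min.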
# [20] = biological target: Tyrosyl-DNA phosphodiesterase 1 (Homo sapiens) (UniProt Q9NUW8); assay: Confirmation Assay for Inhibitors of Tyrosyl-DNA Phosphodiesterase (TDP1) (AID 489007); details: recombinant human TDP1 enzymatic activity, dose-response; also: potency is read from the fitted curve at half-maximal effect; nearly all actives have a fitted effect of over 40% in size
# In short: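 Recombinant E. coli-expressed Tdp1 (1 nM final) was preincubated with compounds 15 min at room temperature, then reacted 5 min with 15 nM 5'-biotin/3'-phosphotyrosine-FITC DNA substrate; cleavage read as loss of AlphaScreen signal (10 ug/ml beads, 10 min).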
structure (smiles),measurement,setting,value
Clc1ccc(C(c2ccc(Cl)cc2)C(Cl)Cl)cc1,Potency,[1],inactive
same,max response,[2],-7.51%
same,Potency,[3],inactive
same,max response,[4],-1.02%
COP(=O)(OC)O/C(=C\Cl)c1cc(Cl)c(Cl)cc1Cl,Potency,[1],inactive
same,activation,[5],-13% (inactive)
same,Potency,[6],inactive
O=C(O)C1C(C(=O)O)C2(Cl)C(Cl)=C(Cl)C1(Cl)C2(Cl)Cl (stereo unspecified),Potency,[1],inactive
same,Potency,[7],inactive
same,max response,[4],-3.38%
O=C(CCl)c1ccccc1,max response,[2],18.1%
same,Potency,[3],inactive
same,Potency,[8],inactive
OC(Cc1ccccc1)(c1ccccc1)C1CN2CCC1CC2 (stereo unspecified),activation,[9],10.8% (inactive)
ClC1=C(Cl)C2(Cl)C3C(Cl)C(Cl)CC3C1(Cl)C2(Cl)Cl (stereo unspecified),Potency,[10],inactive
same,activation,[5],-9.52% (inactive)
same,Potency,[6],42.2 µM (active)
COC[C@H]1OC(=O)c2coc3c2[C@@]1(C)C1=C(C3=O)[C@H]2CCC(=O)[C@@]2(C)C[C@H]1OC(C)=O,Potency,[11],25.1 µM (active)
same,Potency,[10],inactive
same,Potency,[12],inactive
same,outcome,[13],inactive
same,outcome,[14],inactive
same,Potency,[15],inactive
same,outcome,[16],inactive
CC(C)CC(C)Nc1ccc(Nc2ccccc2)cc1 (stereo unspecified),Potency,[10],inactive
OC(c1ccc(Cl)cc1)(c1ccc(Cl)cc1)C(Cl)(Cl)Cl,Potency,[1],inactive
same,Potency,[7],inactive
same,max response,[4],-15%
same,Potency,[6],inactive
C[C@@H]1O[C@@H](O[C@H]2C[C@@H](O)[C@]3(CO)[C@@H]4[C@@H](O)C[C@]5(C)[C@H](C6=CC(=O)OC6)CC[C@@]5(O)[C@H]4CC[C@@]3(O)C2)[C@H](O)[C@H](O)[C@@H]1O,Potency,[11],inactive
same,Potency,[12],inactive
same,outcome,[13],inactive
same,outcome,[14],inactive
N#CC(Cl)Cl,Potency,[10],inactive
same,activation,[5],16.6% (inactive)
same,Potency,[17],inactive
same,max response,[4],17.1%
Nc1ccccc1C(=O)OCCc1ccccc1,Potency,[10],inactive
same,Potency,[8],inactive
O=[N+]([O-])C(Br)Br,activation,[5],6.33% (inactive)
same,Potency,[17],inactive
same,max response,[2],-33.2%
same,Potency,[8],inactive
same,max response,[4],-3.79%
Oc1cc2c(cc1O)[C@H]1c3ccccc3CN[C@@H]1CC2,Potency,[11],inactive
same,Potency,[12],inactive
same,outcome,[13],inactive
same,outcome,[14],inactive
CC(C)C[C@H](NC(=O)[C@@H]1CCCN1C(=O)[C@@H](N)Cc1ccc(O)cc1)C(=O)NCC(N)=O (H-YPLG-NH2),activation,[9],-10.4% (inactive)
CN(C)c1ccc(N=O)cc1,Potency,[1],inactive
C(=NC1CCCCC1)=NC1CCCCC1,Potency,[1],inactive
same,Potency,[7],inactive
same,Potency,[6],53.1 µM (active)
c1ccc2cc3c(cc2c1)-c1cccc2cccc-3c12,max response,[4],21%
Oc1c(Br)c(Br)c(Br)c(Br)c1Br,Potency,[17],inactive
same,Potency,[7],28.2 µM (active)
C#CCO,max response,[2],29.5%
same,Potency,[3],inactive
same,max response,[4],3.2%
N#CSCSC#N,Potency,[8],35.5 µM (active)
FC(F)(F)c1ccc(Cl)cc1,Potency,[1],inactive
same,Potency,[7],inactive
same,max response,[2],-2.48% and -14.3%
same,Potency,[3],inactive
same,Potency,[8],inactive
COC1=C[C@H]2[C@@H]3Cc4ccc(OC)c(O)c4[C@@]2(CCN3C)CC1=O,Potency,[18],inactive
same,Potency,[19],inactive
COc1cc2c(cc1O)CCN[C@H]2C,Potency,[18],inactive
same,Potency,[19],inactive
CC1=CC(=O)C2=C(C)C[C@H](O)[C@@H]3[C@@H](OC(=O)[C@H]3C)[C@H]12,Potency,[18],inactive
same,Potency,[19],inactive
Oc1cc2c(cc1O)[C@H]1c3ccccc3CN[C@H]1CC2,Potency,[15],inactive
same,outcome,[16],inactive
COc1cc2c(cc1OC)-c1c(O)c(OC)cc3c1[C@@H](C2)N(C)CC3,Potency,[18],inactive
OC[C@H]1CCCN2CCCC[C@@H]12,Potency,[18],inactive
same,Potency,[19],inactive
COc1cc2c(cc1OC)-c1c(OC)c(OC)c(CO)c3c1[C@H](C2)N(C)CC3,Potency,[18],inactive
same,Potency,[19],inactive
C[C@@]12CCC[C@](C)(C(=O)O)[C@@H]1CCc1ccc(O)cc12,Potency,[18],inactive
same,Potency,[19],inactive
CCc1nnc(NC(=O)CSc2ccc(-c3ccco3)nn2)s1,Potency,[20],15.8 µM (active)
CC(C)(O/N=C(\C(=O)N[C@@H]1C(=O)N2C(C(=O)[O-])=C(C[n+]3ccccc3)CS[C@@H]12)c1csc(N)n1)C(=O)O,Potency,[20],15.8 µM (active)
CC(=O)Nc1ccc(N=Cc2c(O)n(Cc3ccco3)c(=O)[nH]c2=O)cc1,Potency,[20],22.4 µM (active)
CCOc1ccc2nc(N=Nc3c(O)[nH]c(=O)[nH]c3=O)sc2c1,Potency,[20],100 µM (active)
O=C1NC(=S)NC(=O)C1=Cc1ccc2c(c1)CCN2CCCCl,Potency,[20],2.51 µM (active)
O=c1c2ccccc2nc(/C=C/c2cccnc2)n1Cc1ccccc1,Potency,[20],14.1 µM (active)

# — PubChem BioAssay (NCATS)
